Calls of active or inactive are those of the source. Unless noted, the rule behind the calls is not given here.
Assays:
[1] = anti-His antibody binders, primary screen, artefact control for SMM control protein annotation, biochemical, small-molecule microarray, 635 nm fluorescence (AID 1128); settings: anti-His Alexa647 antibody binding, higher = more signal;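 note: score merges feature fluorescence with signal-to-noise for each printed compound spot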
[2] = test system: Human papillomavirus type 1a E7 protein (residues 1-88); test: HPV1a E7 small-molecule binders, primary screen, biochemical, small-molecule microarray, residues 1-88, 635 nm (AID 1129); settings: small-molecule microarray binding, fluorescence 635 nm; higher = more signal
[3] = biological target: Focal adhesion kinase 1 (Homo sapiens) (UniProt Q05397); test: small-molecule microarray binders of FAK, primary screen, biochemical, 635/667 nm fluorescence, BSA, DTT (AID 1130); settings: PTK2 binding, 635 nm fluorescence, higher = more signal;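 note: composite of spot emission at 667 nm and signal to noise over triplicate slides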
[4] = test system: Fibrinogen (Alexa647-labelled); test: fibrinogen binders on compound microarrays, profiling panel, artefact control for SMM control-protein annotation, biochemical, small-molecule microarray, 635/667 nm fluorescence (AID 1131); settings: fibrinogen-A647 binding fluorescence, higher = more signal;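 note: z-score merges 667 nm fluorescence with per-spot signal-to-noise over triplicate slides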
[5] = biological target: Follistatin (Homo sapiens) (UniProt P19883); test: follistatin binders on small-molecule microarrays, primary screen, biochemical, small-molecule microarray, 635/667 nm fluorescence (AID 1132); settings: FST binding, 635 nm fluorescence, higher = more signal
[6] = biological target: Fibroblast growth factor 2 (Homo sapiens) (UniProt P09038); test: FGF2 binders on small-molecule microarrays, primary screen, biochemical, small-molecule microarray, 635/667 nm fluorescence (AID 1133); settings: small-molecule microarray binding, FGF2, fluorescence 635/667; higher = more signal
[7] = mitochondrial membrane potential change in A549 cells, profiling panel, cell-based, JC-1 fluorescence, basal, 24 h, 100 nL (AID 1138); settings: higher = more signal;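 note: A549 lung adenocarcinoma cells under basal conditions with no added stimulus; test concentration not given here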
Lefty1 = Lefty1 binders on small-molecule microarrays, primary screen, biochemical, small-molecule microarray, 635/667 nm fluorescence (AID 1139); settings: small-molecule microarray binding, fluorescence 635/667; higher = more signal
[8] = test system: wheat germ agglutinin (Triticum aestivum), Alexa647-labelled; test: wheat germ agglutinin binders on compound microarrays, profiling panel, artefact control for SMM control-protein annotation, biochemical, small-molecule microarray, 635/667 nm fluorescence (AID 1140); settings: WGA-A647 binding, 635 nm fluorescence, higher = more signal;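 note: score merges 667 nm feature emission with signal to noise over triplicate slides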
[9] = biological target: Luciferin 4-monooxygenase (Photinus pyralis) (UniProt P08659); test: firefly luciferase enzyme inhibitors, primary screen, biochemical, luminescence, purified enzyme, 2006 set (AID 1141); settings: SteadyGlo luminescence, 30 min, higher = more signal, called active from +8 up or from −8 down;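 note: cell-free assay with purified firefly luciferase at 100 ng per well in PBS; test concentration not given here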
[10] = test system: Wnt5a (protein binding on small-molecule microarray); test: Wnt5a binders on small-molecule microarray, primary screen, biophysical, 635/667 nm fluorescence (AID 1142); settings: 635 nm fluorescence, higher = more signal;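 note: fluorescence read at 667 nm with signal to noise per printed feature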
[11] = cell viability in Huh7 cells, primary screen, cytotoxicity control for HCV replication inhibitor project, CellTiter-Glo luminescence, basal, 48 h (AID 1143); settings: Huh7 HCV replicon, higher = more signal, called active from +8 up or from −8 down;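 note: Huh7 hepatoma cells carrying a hepatitis C replication reporter with no stimulus; test concentration not given here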
[12] = P. aeruginosa biofilm formation inhibitors, primary screen, PAO1 strain, BacTiter-Glo luminescence, LB-PBS (AID 1144); settings: 12 h, higher = more signal
[13] = CREB reporter modulators without forskolin, primary screen, cell-based, PC12, CRE-LacZ reporter, unstimulated (AID 1145); settings: no forskolin, luminescence, 4.5 h, higher = more signal, called active from +8 up or from −8 down
[14] = CREB reporter modulators under forskolin, primary screen, cell-based, PC12, CRE-LacZ reporter, forskolin-stimulated (AID 1146); settings: luminescence, 4.5 h, higher = more signal, called active from +8 up or from −8 down;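 note: PC12 cells with 6xCRE LacZ reporter stimulated by forskolin 10 µM; beta-galactosidase reporter signal reflecting CREB driven transcription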
[15] = biological target: Streptavidin (Streptomyces avidinii) (UniProt P22629); test: streptavidin binders on small-molecule microarray, primary screen, artefact control for SMM compound annotation, biophysical, 635/667 nm fluorescence (AID 1147); settings: streptavidin binding, higher = more signal;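 note: signal reflects streptavidin binding to arrayed compounds as a control protein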
[16] = small-molecule binders of probe aInhba, primary screen, biochemical, small-molecule microarray, 635/667 nm fluorescence (AID 1148); settings: higher = more signal;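 note: score merges 667nm spot fluorescence with signal-to-noise for antibody binding to printed compounds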
Torsin-1A (Homo sapiens) [17] = biological target: Torsin-1A (Homo sapiens) (UniProt O14656); test: torsin A binders from cell lysate, primary screen, small-molecule microarray, wild-type, 635/667 nm (AID 1149); settings: COS7 hTOR1A-WT lysate, 635 nm fluorescence, higher = more signal
Torsin-1A (Homo sapiens) [18] = biological target: Torsin-1A (Homo sapiens) (UniProt O14656); test: small-molecule binders of mutant TOR1A in lysate, primary screen, cell lysate, small-molecule microarray, COS7 lysate, 635/667 nm fluorescence (AID 1150); settings: COS7 hTOR1A mutant lysate, 635 nm fluorescence, higher = more signal;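 note: score pools 667 nm emission and signal to noise measuring lysate protein binding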
[19] = test system: Sonic hedgehog protein (Shh); test: small-molecule binders of Shh protein, primary screen, biochemical, small-molecule microarray, 635/667 nm fluorescence (AID 1151); settings: small-molecule microarray binding, 635 nm fluorescence; higher = more signal;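 note: Shh protein binding to compounds spotted on small-molecule microarray slides; score combines spot fluorescence intensity with signal-to-noise across triplicate slides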

Chain of Streptavidin (Streptomyces avidinii) (P22629 whole entry, looked up): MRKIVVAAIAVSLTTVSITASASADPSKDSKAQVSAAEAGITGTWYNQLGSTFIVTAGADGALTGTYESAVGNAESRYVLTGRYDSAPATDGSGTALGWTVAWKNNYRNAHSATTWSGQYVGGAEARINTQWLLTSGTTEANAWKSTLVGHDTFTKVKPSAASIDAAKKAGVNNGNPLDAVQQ
Chain of Follistatin (Homo sapiens) (P19883 whole entry, looked up): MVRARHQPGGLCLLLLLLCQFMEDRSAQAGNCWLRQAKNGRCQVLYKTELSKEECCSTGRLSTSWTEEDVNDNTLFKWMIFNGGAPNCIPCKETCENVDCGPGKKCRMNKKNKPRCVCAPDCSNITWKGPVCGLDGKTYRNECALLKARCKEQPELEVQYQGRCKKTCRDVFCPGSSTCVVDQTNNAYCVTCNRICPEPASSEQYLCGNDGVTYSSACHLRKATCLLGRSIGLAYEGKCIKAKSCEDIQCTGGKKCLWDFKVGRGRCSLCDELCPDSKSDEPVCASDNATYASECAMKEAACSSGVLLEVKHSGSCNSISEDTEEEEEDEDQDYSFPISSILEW
Chain of Focal adhesion kinase 1 (Homo sapiens) (Q05397 whole entry, looked up): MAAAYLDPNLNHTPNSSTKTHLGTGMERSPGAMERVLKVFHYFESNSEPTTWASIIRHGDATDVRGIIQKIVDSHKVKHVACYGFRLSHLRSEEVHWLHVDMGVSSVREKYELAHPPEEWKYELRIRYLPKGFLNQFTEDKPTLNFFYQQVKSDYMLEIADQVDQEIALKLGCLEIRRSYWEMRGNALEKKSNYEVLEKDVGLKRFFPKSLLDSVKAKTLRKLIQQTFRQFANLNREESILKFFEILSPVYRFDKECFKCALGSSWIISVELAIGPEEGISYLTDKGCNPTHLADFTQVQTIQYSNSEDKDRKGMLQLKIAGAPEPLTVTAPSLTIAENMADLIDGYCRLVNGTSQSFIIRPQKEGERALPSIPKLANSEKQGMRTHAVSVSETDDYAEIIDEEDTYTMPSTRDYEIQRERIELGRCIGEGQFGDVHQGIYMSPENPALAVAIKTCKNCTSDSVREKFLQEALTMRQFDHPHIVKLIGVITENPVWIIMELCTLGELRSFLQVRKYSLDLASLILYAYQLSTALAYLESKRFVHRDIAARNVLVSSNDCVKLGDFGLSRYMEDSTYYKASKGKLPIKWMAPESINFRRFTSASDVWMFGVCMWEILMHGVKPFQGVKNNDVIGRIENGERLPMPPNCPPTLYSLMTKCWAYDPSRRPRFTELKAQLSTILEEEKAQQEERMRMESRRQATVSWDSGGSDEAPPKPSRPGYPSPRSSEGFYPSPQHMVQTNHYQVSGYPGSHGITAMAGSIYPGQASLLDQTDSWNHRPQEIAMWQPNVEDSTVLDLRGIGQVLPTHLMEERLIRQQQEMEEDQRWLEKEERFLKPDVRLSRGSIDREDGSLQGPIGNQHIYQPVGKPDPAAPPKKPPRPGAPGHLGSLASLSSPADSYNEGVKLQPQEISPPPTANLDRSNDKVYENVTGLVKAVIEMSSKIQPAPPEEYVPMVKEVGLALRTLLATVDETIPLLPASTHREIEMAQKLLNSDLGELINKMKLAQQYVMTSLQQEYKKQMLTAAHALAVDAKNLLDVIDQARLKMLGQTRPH
Chain of Fibroblast growth factor 2 (Homo sapiens) (P09038 whole entry, looked up): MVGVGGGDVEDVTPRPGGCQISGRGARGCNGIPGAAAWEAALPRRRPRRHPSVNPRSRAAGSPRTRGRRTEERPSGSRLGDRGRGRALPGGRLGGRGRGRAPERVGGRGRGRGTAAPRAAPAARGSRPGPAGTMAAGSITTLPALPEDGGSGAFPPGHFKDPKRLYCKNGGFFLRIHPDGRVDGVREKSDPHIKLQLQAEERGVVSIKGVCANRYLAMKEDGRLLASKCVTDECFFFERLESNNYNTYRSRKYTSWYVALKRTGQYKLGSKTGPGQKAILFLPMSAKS
Chain of Torsin-1A (Homo sapiens) (O14656 whole entry, looked up): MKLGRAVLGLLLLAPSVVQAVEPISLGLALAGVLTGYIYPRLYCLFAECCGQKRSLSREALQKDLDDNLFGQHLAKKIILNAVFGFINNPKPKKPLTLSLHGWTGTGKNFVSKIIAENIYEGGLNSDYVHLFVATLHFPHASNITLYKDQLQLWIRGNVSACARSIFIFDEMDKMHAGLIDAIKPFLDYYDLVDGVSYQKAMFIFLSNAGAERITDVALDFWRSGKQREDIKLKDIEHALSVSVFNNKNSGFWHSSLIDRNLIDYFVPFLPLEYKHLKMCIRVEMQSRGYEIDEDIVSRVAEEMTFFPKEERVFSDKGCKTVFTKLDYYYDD
Chain of Luciferin 4-monooxygenase (Photinus pyralis) (P08659 whole entry, looked up): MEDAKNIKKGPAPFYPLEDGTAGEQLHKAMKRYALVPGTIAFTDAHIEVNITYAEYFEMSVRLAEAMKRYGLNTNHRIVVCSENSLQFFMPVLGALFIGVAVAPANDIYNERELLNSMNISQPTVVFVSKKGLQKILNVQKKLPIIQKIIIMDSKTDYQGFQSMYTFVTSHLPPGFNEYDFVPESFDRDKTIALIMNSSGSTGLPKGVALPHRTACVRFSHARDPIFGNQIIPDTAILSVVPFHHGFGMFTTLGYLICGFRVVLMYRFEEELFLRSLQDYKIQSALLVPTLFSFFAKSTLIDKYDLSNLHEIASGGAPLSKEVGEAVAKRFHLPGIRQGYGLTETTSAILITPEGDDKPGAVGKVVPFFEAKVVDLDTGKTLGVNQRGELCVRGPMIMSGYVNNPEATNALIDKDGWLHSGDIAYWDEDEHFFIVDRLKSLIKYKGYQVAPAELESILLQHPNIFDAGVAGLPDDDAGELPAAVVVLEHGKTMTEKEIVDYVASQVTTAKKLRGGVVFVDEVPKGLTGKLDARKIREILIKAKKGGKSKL

| Structure (SMILES) | composite z-score [1] | composite z-score [2] | composite z-score [3] | composite z-score [4] | composite z-score [5] | composite z-score [6] | z-score [7] | composite z-score (Lefty1) | composite z-score [8] | z-score [9] | composite z-score [10] | z-score [11] | z-score [12] | z-score [13] | z-score [14] | composite z-score [15] | composite z-score [16] | composite z-score (Torsin-1A (Homo sapiens) [17]) | composite z-score (Torsin-1A (Homo sapiens) [18]) | composite z-score [19] |
| --- | --- | --- | --- | --- | --- | --- | --- | --- | --- | --- | --- | --- | --- | --- | --- | --- | --- | --- | --- | --- |
| O=C1O[C@@H](c2ccccc2)[C@@H](c2ccccc2)N2[C@@H](c3ccc(OCCO)cc3)[C@]3(C(=O)Nc4ccc(C#CCCO)cc43)[C@@H](C(=O)Nc3nc4ccccc4s3)[C@H]12 | 0.324 | 1.13 | 0.256 | 0.978 | 1.4 | 0.474 | -2.19 | 0.502 | 0.468 | -0.7 (inactive) | 0.482 | -2.56 (inactive) | -0.397 (inactive) | 0.389 (inactive) | 0.0759 (inactive) | 1.05 | 0.0291 | 0.222 | 0.79 | 0.589 |
| CCCCC(=C=CC[C@@H](O)c1ccc(OCCO)cc1)C[C@@H](O)c1ccccn1 | -0.0662 | 0.731 | 0.178 | 0.141 | 1.22 | 0.611 | 0.176 | 1.47 | -0.146 | -1.12 (inactive) | 0.158 | -1.31 (inactive) | 0.412 (inactive) | 14.6 (active) | -0.0387 (inactive) | -0.0544 | 0.0569 | 0.634 | 0.51 | 1.48 |
| C=C(COC)/C(=C/C[C@@H](OC(C)=O)c1ccccc1OCCO)c1cc(C(=O)OC)ccc1OC | 2.21 | 0.461 | -0.102 | -0.325 | 0.569 | 0.36 | 1.75 | 0.624 | 0.344 | -1.47 (inactive) | 0.143 | -1 (inactive) | -0.765 (inactive) | 11.4 (active) | 0.323 (inactive) | -0.333 | -0.188 | 0.237 | 0.612 | 0.94 |

From PubChem BioAssay
